Bioassay records deposited in PubChem by several laboratories.
hcDAF-12 act: activates DAF-12 receptor from parasite H. contortus. HEK293 hcDAF-12 lit1-tk-luc reporter, luminescence; 0% DMSO, 100% Δ7-dafachronic acid. AID 652067. activation, % at 6.8 µM. actives 1.4% (n = 370,000);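 active = activation above the mean of all tested compounds plus 3 SD, cut at about 5.5% in these data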;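 also: 100% = response to 3 µM Δ7-dafachronic acid high control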
hgDAF-12 ag: agonists of H. glycines DAF-12 nuclear receptor | HEK293 GAL4-hgDAF12 UAS-luciferase reporter, agonist luminescence; normalized to butyrate control | activation, % at 6.8 µM | actives 1.8% (n = 370,000) | AID 687014;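 active = activation above a cutoff set at the mean of all screened compounds plus 3 SD, cut at about 10% in these data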;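 also: 0% = DMSO wells and 100% = sodium butyrate wells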
ssDAF12 agonist: activates DAF-12 receptor from parasite S. stercoralis | HEK293 ssDAF-12/GRIP1 lit1-tk-luc reporter, luminescence; % of 3 µM dafachronic acid response | activation, % at 6.8 µM | actives 1% (n = 370,000);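 active = activation above the mean over all tested compounds plus 3 SD, cut at about 0.9% in these data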;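 also: 0% = DMSO-only wells and 100% = 3 µM delta7-dafachronic acid wells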
DAX1 inh-1: blocks DAX1 repression of SF-1 activated StAR promoter | HEK293T StAR-luciferase reporter, SF-1/DAX-1 repression relief | inhibition, % at 6.8 µM | actives 1.1% (n = 370,000) | AID 652010;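 active = inhibition above the mean over all tested compounds plus 3 SD, cut at about 3.6% in these data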;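 also: 0% = DAX-1 cells with DMSO and 100% = cells lacking DAX-1 with DMSO; higher inhibition means more luminescence from relief of DAX-1 repression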
Rev-erbA mod: modulators of human Rev-erb alpha DNA binding; P20393; Rev-erbα–FITC-DNA binding, fluorescence polarization, 90 min; activity, % at 10 µM; actives 0.79% (n = 370,000); AID 1259318;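 active = activity above about 14%, limit read from the data; passing the limit was not always enough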;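 also: 0% = DMSO wells with 35 nM protein and 100% = DMSO wells with 750 nM protein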
Target sequence (P20393 whole entry, looked up): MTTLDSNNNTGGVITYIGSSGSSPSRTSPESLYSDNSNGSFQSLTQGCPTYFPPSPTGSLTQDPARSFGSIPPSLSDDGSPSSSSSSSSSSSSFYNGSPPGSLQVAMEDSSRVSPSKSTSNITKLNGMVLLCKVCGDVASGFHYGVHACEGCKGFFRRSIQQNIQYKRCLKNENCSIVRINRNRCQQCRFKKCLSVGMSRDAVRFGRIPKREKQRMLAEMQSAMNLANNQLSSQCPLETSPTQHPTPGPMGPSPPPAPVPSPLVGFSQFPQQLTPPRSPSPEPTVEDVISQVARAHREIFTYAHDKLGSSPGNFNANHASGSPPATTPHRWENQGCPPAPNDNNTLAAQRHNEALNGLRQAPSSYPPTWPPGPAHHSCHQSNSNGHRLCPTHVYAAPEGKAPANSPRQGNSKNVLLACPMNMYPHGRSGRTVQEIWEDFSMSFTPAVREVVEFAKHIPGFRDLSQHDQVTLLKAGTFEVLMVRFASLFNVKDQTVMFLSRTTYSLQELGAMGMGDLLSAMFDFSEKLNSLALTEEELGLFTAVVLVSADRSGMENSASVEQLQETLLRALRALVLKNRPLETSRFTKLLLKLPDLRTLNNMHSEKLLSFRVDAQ
DAX1 inh-2: NR0B1 (DAX1) inhibition; P51843; HEK293 Gal4-DAX1 luciferase reporter, luminescence; inhibition, % at 6.75 µM; actives 0.99% (n = 340,000);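 active = inhibition above the mean over all tested compounds plus 3 SD, cut at about 4.2% in these data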;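 also: 0% = DAX1-transfected cells with DMSO and 100% = empty-vector control cells with DMSO; inhibition shows as a rise in luminescence from relieved DAX1 repression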
Rev-erbA confirm: confirmation of modulators of human Rev-erb alpha DNA binding. actives 61% (n = 3,000). activation, % at 25 µM. Rev-erb alpha FITC-DNA binding, fluorescence polarization, 90 min. shares compounds with Rev-erbA mod;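 active = activation at or above a set limit, or at least 3 SD above the negative control mean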;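 also: 0% = 35 nM protein with DMSO and 100% = 750 nM protein high control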
RORg counter: counter-screen for Rev-erb alpha modulators: RORgamma DNA binding; shares compounds with Rev-erbA mod; purified RORgamma protein-FITC-DNA binding, fluorescence polarization; IC50, µM; actives 8% (n = 910);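 active = Compounds whose fitted half-maximal concentration for disrupting protein-DNA binding is below 10 micromolar; the record names Rev-erb in its text, so the target is in doubt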
* = called active by the depositor; i = inactive; nt = not tested or not shown; ! = a repeat was not active. Sampled rows, rich in hits. Any-hit rate of the full collection: about 4.8%.

SMILES | hcDAF-12 act | hgDAF-12 ag | ssDAF12 agonist | DAX1 inh-1 | Rev-erbA mod | DAX1 inh-2 | Rev-erbA confirm | others
Cc1cc(Br)ccc1NC(=O)c1sc2ncnc(N3CCN(c4ccccn4)CC3)c2c1C | -1 | 2 | -1 | 0 | 69* | 0 | 8
Cc1cc(C)c(Cn2c3ccccc3c3cnn(CC(=O)NCc4ccccn4)c(=O)c32)c(C)c1 | -1 | -2 | -2 | 0 | 39* | 0 | 18*
COc1ccc(N)c2c1C(=O)c1ccccc1C2=O | 0 | 3 | -1 | 1 | 0 | -1 | nt
O=C(CSc1nnc(-c2ccccn2)n1-c1ccc(Cl)cc1)Nc1ccc(S(=O)(=O)Nc2nccs2)cc1 | 0 | 6 | -2 | 0 | 2 | nt | nt
Cn1c(N)c(C(=O)COC(=O)C2(c3ccccc3F)CCCC2)c(=O)n(C)c1=O | -1 | -1 | -1 | 0 | 19* | -1 | -4
Oc1c(C=Nc2cccc3cccnc23)sc2ccccc12 | -1 | -1 | -1 | -1 | 26* | nt | 36* | RORg counter=>40
COc1ccccc1CNc1ncnc2cc(Cl)ccc12 | 2 | -3 | -1 | -2 | 180* | -1 | 137* | RORg counter=i
CCOC(=O)C1=C(C(=O)OCC)C2N(Cc3ccc(Br)cc3)c3ccccc3[C@@]23C[C@@H](C(=O)OC)N(S(=O)(=O)c2ccc(Br)cc2)C3=N1 (stereo partly drawn) | 1 | 0 | -2 | 0 | 2 | nt | nt
COc1ccc(-c2nc3c4ccccc4ccn3c2C=O)cc1 | 3 | 4 | 0 | 0 | 53* | 0 | 93* | RORg counter=>40
O=S(=O)(NCCOc1ccccc1F)c1cccc(Br)c1 | 1 | -1 | -1 | 0 | 18* | 0 | 2
C=CCNc1cccc2c1S(=O)(=O)N[C@@H](CC(C)C)CO2 | 1 | 0 | -1 | -1 | -1 | nt | nt
Cc1nn2c(N)c(-c3ccccc3)cnc2c1-c1ccccc1 | 2 | 7 | -1 | 1 | 19* | 1 | 3
CCC1CCCCN1C(=O)CCCc1ccccc1 (stereo not drawn) | 1 | 3 | 0 | 1 | 4 | 1 | nt
CCCC[C@H](CCCc1ccc(F)cc1)CCC(=O)N(c1ccccc1)c1ccccc1 | 0 | -2 | -1 | 1 | -2 | nt | nt
COCCN(C(=O)COC(=O)CCc1nc2ccccc2s1)c1c(N)n(Cc2ccccc2)c(=O)[nH]c1=O | 1 | 1 | -1 | 0 | 8 | 0 | nt
CCOC(=O)c1sc(NC(=O)c2ccccc2OC)nc1C | -1 | 7 | -2 | 3 | 40* | 4 | 23*
O=C1/C(=C/c2ccc(N3CCCC3)cc2)NC(=S)N1C1CC1 | 0 | 5 | -1 | 0 | 27* | -1 | 27*
CCNC(=O)Nc1ccc2c(c1)C(=O)N(C)[C@H]1CC[C@H](CC(=O)N[C@H](C)c3ccccc3)O[C@@H]1CO2 | 1 | 1 | -1 | 0 | 80* | nt | 55* | RORg counter=>40
CCOc1ccccc1NC(=O)CSc1nc(N)c(C#N)cc1C#N | -1 | 1 | -2 | -1 | 84* | 0 | 46* | RORg counter=>40
COCC(=O)NNC(=O)c1ccccc1OC | 3 | 1 | 0 | 0 | 2 | -1 | nt
COc1cccc(C(=O)Nc2nnc(-c3ccc(OC)cc3OC)s2)c1 | -3 | 2 | -1 | 0 | 32* | 2 | 15
Nc1[nH]c(C(=O)c2ccccc2)c(-c2ccccc2)c1C(=O)NCCc1c[nH]c2ccccc12 | 1 | 2 | 0 | 1 | 0 | nt | nt
CN(CCOC(=O)c1cc2ccccc2o1)C1CN(Cc2cn(Cc3ccccc3C(F)(F)F)nn2)S(=O)(=O)C1 (stereo not drawn) | 1 | 1 | -1 | -1 | 7 | nt | nt
COc1ccc(OC)c2c1sc(=NC(=O)C1CCCCC1)n2C | 1 | 1 | -1 | 0 | 44* | 1 | -15
CCCCN1CC(COCc2ccccc2)Oc2cccc(Oc3ccc(SC)c(C)c3)c2S1(=O)=O (stereo not drawn) | -1 | 0 | -1 | 0 | -5 | nt | nt
SMILES | hcDAF-12 act | hgDAF-12 ag | ssDAF12 agonist | DAX1 inh-1 | Rev-erbA mod | DAX1 inh-2 | Rev-erbA confirm | others
CC(C)c1ccc(-c2c(C#N)c(N)nc(SCC(=O)N3CCCCC3)c2C#N)cc1 | -1 | -1 | 0 | -1 | 83* | -1 | 69* | RORg counter=>40
Nc1nc2c(ncn2[C@@H]2O[C@H](C(=O)N[C@@H](Cc3ccccc3)C(=O)NCc3ccc4c(c3)OCO4)[C@@H](O)[C@H]2O)c(=O)[nH]1 | 0 | -5 | -1 | -1 | 10 | nt | nt
COCc1cc(C)nc(Nc2ccc(C)c(C)c2)c1C#N | 1 | 2 | 0 | 0 | 25* | 0 | 11
O=[N+]([O-])c1ccccc1N=Nc1c(O)[nH]c2ccc(F)cc12 | 3 | 7 | 0 | 3 | -23 | 1 | nt
COc1ccc(C2CC(c3ccc(Cl)c(Cl)c3)Nc3nc(N)nn32)cc1 (stereo not drawn) | 1 | 3 | -1 | -1 | 31* | 1 | 17*
O=C(CSCC(=O)NCc1ccco1)NCc1ccco1 | -2 | 0 | -1 | -1 | 0 | 1 | nt
Cc1nonc1NC(=O)CSc1nc2c(C)cccc2cc1C#N | -1 | 0 | -1 | 0 | 81* | -1 | 73* | RORg counter=>40
O=C(N/N=C/c1ccc(Cl)cc1)c1n[nH]c2c1CCCC2 | 3 | 4 | 1 | 0 | -2 | -1 | nt
CN(C)c1ccc(P(=O)(Nc2ccccc2)N2CCOCC2)c(NC(=O)c2cccs2)c1 (stereo not drawn) | 4 | 3 | 1 | 0 | 42* | 0 | 19*
Cc1cc(CN(C)C(=O)CCc2nnc(Cc3cccc(C(F)(F)F)c3)o2)on1 | 2 | 6 | 0 | 1 | -5 | 3 | nt
CCOC(=O)[C@@]12CCC3=C1N(CCC3)C(=O)[C@H](CC(=O)N1CCCC1)C2 | -1 | -1 | -1 | 0 | 3 | nt | nt
COc1ccc(CNC(=O)CS(=O)(=O)Cc2nc(-c3cccc(OC)c3)oc2C)cc1 | -2 | -2 | -1 | -1 | 25* | -1 | 22*
Cc1noc(C)c1S(=O)(=O)N1CCCc2nc(-c3ccccc3)ccc21 | -1 | -2 | -1 | -2 | 4 | nt | nt
